Screening data deposited in PubChem by National Center for Advancing Translational Sciences (NCATS).
IMPase inh – cell-permeable inhibitors of inositol monophosphatase (IMPase). P97697. CHO-M1 cells, IP1 accumulation, HTRF TR-FRET ratio. inhibition (IP1 accumulation), % at 46.1 µM. 120,000 tested, under 10 active; active means well fitted curve in the direction sought with a large enough effect in the signal ratio, not every such curve was filed as active; inconclusive means small, poorly fitted or top-dose-only effect, or a change in a side signal; inactive means no such curve, though single readings can be large or run the other way; the % refers to the signal ratio;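 further: cells stimulated with carbachol in lithium chloride buffer; plate controls were DMSO basal wells for no effect and reference inhibitor wells for full effect; higher means more IMPase inhibition seen as more IP1 and lower FRET ratio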
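Cellular IMPase inhibition is scored as a rise in cytosolic IP1, detected by competitive TR-FRET between d2-labelled IP1 and a europium anti-IP1 antibody. M1-expressing CHO cells were stimulated with carbachol for 30 min at 37C, with lithium (50 mM LiCl) present in the buffer.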
ALDH1A1 block – ALDH1A1 (human) enzyme inhibition; P00352; Purified ALDH1A1, NADH fluorescence, propionaldehyde substrate; Potency, µM (titrated, usually from 75.3 µM), for the others: at the top dose activity, negative = inhibition, hits mostly inhibitors; actives 7.3% (n = 220,000); AID 1030; active means well fitted inhibition curve with a large enough effect, not every such curve was filed as active; inconclusive means small, poorly fitted or top-dose-only effect, or another doubt; inactive means no such curve, though single readings can be large or run the other way;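 further: potency means the concentration at half of the fitted maximal effect; plate controls were no enzyme wells and a reference inhibitor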
ALOX12 inhib – 12-hLO (ALOX12) enzyme inhibition; Potency, µM (doses to about 57.1 µM), for the others: top-dose activity change, negative = inhibition, actives largely listed as inhibitors; purified 12-hLO, xylenol orange hydroperoxide absorbance; AID 1452; actives 0.12% (n = 150,000); P18054; further: potency means the concentration at half of the fitted maximal effect; nearly all actives have a fitted effect of over 55% in size
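Purified human 12hLO (150 nM final) was preincubated with compounds for 15 min at room temperature in 25 mM Hepes pH 7.0, 0.01% Triton X-100, then reacted with 40 uM arachidonic acid for 30 min. Hydroperoxide was detected with ferrous iron/xylenol orange.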
NPSR antag – antagonists of human neuropeptide S receptor cAMP signaling | Q6W5P4 | CHO-NPSR cells, cAMP TR-FRET, antagonist mode | Potency, µM (doses to about 38.3 µM), without a hit: at the highest dose activity change, negative = inhibition, usual class: inhibitors | actives 1% (n = 220,000); further: potency means the concentration at half of the fitted maximal effect; nearly all actives have a fitted effect of over 50% in size
Target sequence (Q6W5P4 whole entry, looked up): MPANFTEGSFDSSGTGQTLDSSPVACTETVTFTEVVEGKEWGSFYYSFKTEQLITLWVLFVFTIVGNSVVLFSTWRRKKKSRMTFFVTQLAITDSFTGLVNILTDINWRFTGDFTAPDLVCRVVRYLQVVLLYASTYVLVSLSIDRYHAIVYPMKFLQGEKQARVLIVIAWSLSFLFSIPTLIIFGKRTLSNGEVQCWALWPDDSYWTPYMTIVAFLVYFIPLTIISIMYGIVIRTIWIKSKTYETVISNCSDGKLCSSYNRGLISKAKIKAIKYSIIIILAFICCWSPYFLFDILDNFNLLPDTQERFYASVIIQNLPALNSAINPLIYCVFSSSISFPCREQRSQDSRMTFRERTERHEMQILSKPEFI
HPGD inh – HPGD (human) dehydrogenase inhibition. actives 4.3% (n = 150,000). P15428. purified HPGD, NADH fluorescence kinetic, PGE2 substrate. AID 894. Potency, µM, inactives show at the highest dose activity change, negative = inhibition, hits mostly inhibitors; active means well fitted inhibition curve with a large enough effect, not every such curve was filed as active; inconclusive means small, poorly fitted or top-dose-only effect, or another doubt; inactive means no such curve, though single readings can be large or run the other way; further: potency means the concentration at half of the fitted maximal effect
Target sequence (P15428 whole entry, looked up): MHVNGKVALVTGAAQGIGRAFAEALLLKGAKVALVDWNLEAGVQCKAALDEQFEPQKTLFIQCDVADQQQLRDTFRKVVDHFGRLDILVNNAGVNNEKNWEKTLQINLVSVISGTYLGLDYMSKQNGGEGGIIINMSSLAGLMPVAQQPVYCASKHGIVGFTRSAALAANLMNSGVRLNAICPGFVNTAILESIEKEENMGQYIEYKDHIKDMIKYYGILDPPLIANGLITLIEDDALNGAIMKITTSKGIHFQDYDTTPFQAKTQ
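NADH formation kinetics: reaction with 30 uM PGE2 and 1 mM NAD+ (final), 20 nM enzyme, Tris-HCl pH 8 with Tween 20, after 15 min compound preincubation at room temperature. Fluorescence change, last versus first of five reads.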
IMPase Li inh – membrane-permeable IMPase blocker, potentiated with lithium | CHO-M1 cells, IP1 TR-FRET (IP-One), carbachol + lithium | Potency, µM (highest dose often 59.4 µM), for the others: at the top dose activity, negative = IMPase inhibition, actives largely listed as inhibitors | actives 0.35% (n = 210,000) | AID 1457;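 further: IP1 builds up when IMPase is blocked and the TR-FRET signal falls; potency means the concentration at half of the fitted maximal effect; plate controls were basal vehicle for no effect and high inhibitor control for full effect; nearly all actives have a fitted effect of over 50% in size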
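Lithium-sensitised IP1 accumulation assay; M1-expressing CHO cells treated 30 min at 37C with compound. Competitive antibody detection by time-resolved FRET followed a 10 min room-temperature lysis step.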
Numbers without * were called inactive; ? = inconclusive; / = no result shown; [ ] = remark or other dose. This is a sample that favours compounds with a hit; in the whole collection about 8.9% have one here. Unless noted, the call rests on the fitted dose curve; in most records, active means well fitted curve in the direction sought with a large enough effect; inconclusive means small, poorly fitted or top-dose-only effect, or another doubt; inactive means no such curve, though single readings can be large; an effect the other way counts as inactive or inconclusive. Unless noted, on the % scale 0 is the no-effect control and ±100 the full control effect.

SMILES	IMPase inh	ALDH1A1 block	ALOX12 inhib	NPSR antag	HPGD inh	IMPase Li inh
O=C1C2C3C=CC(C4CC34)C2C(=O)N1/N=C/c1ccc(-c2cccc([N+](=O)[O-])c2)o1 (stereo not drawn)	/	14.1µM*	-2.1%	-2.1%	12.6µM*	20.9%
COc1ccccc1/C=C(/CC(=O)NCc1ccc2c(c1)OCO2)c1nc2ccccc2s1	/	1.41µM*	-2.8%	-28.9%	-13.4%	8.2%
N#Cc1c(-c2cccc(F)c2)cc(-c2ccccc2)nc1Br	-8.8	-3.2%	-0.2%	?	17.8µM*	?
CCOC(=O)CSc1nnc(CNc2cccc(Cl)c2)n1-c1ccccc1	?	?	-9.7%	-8.9%[46.1 µM]	3.1%	21.0%[38.3 µM]
Cc1ccc(N(CC(=O)Nc2ccc(-c3nc4ccc(C)cc4s3)cc2)S(C)(=O)=O)cc1	4.8	?	-7.3%	?	?	12.6µM*
C/C(=N\O)C1CCCCC1	/	/	/	12.7%	/	/
CCOC(=O)c1c(-c2ccccc2)csc1/N=C/C1C(=O)CCCC1=O	/	3.55µM*	-7.7%	6.0%	-6.7%	-8.7%
COc1ccc(Oc2ncc3nc(-c4cccs4)c(=O)n(-c4ccccc4)c3n2)cc1	/	28.4%	-1.9%	/	-10.3%	-1.8%
Cc1ccc(/C=N\NC(=O)C2COc3cc4ccccc4cc3O2)o1 (stereo not drawn)	1.0	?	-13.8%	-22.6%[46.1 µM]	14.1µM*	28.1%[38.3 µM]
[S-]C(=Nc1ccc(Cl)cc1)N[n+]1ccccc1	/	3.6%	1.4%	11.2%	6.31µM*	-4.8%
Cc1nn(-c2cccc(Cl)c2)c2c1C(c1cccnc1)C(C#N)=C(N)O2 (stereo not drawn)	3.6	7.94µM*	-15.2%	-13.6%[46.1 µM]	-20.2%	-5.2%[38.3 µM]
O=C(NCc1ccco1)c1c(O)c2cccc3c2n(c1=O)CCC3	-3.2	?	-11.8%	0.8%[46.1 µM]	-10.4%	-20.4%[38.3 µM]
CCOc1ccc(NCc2nnc(SCc3ccc(Cl)cc3)n2-c2ccccc2)cc1	/	15.8µM*	1.5%	-58.9%	-5.4%	18.4%
Cc1cc(C(=O)NCc2ccc(S(N)(=O)=O)cc2)cs1	-0.9	3.6%	-0.7%	6.5%[46.1 µM]	-8.1%	2.9%[38.3 µM]
O=C1CCC(=O)N1c1ccc(CSc2nnnn2C2CCCCC2)cc1	2.5	?	-5.5%	-3.7%[46.1 µM]	-10.5%	-0.1%[38.3 µM]
COc1ccc(S(=O)(=O)NCC2CCCN(C(=O)C=C(C)C)C2)cc1 (stereo not drawn)	/	4.47µM*	/	-12.8%	/	4.4%
CC(NC(=O)c1ccco1)C(c1cccs1)N1CCN(c2ccc(F)cc2)CC1 (stereo not drawn)	-4.7	?	-9.0%	?	-15.8%	29.3%[38.3 µM]
CC(C)Cc1nnc(NS(C)(=O)=O)s1	?	25.1µM*	-1.2%	-1.6%[46.1 µM]	-19.3%	-24.1%[38.3 µM]
CC1=CC(=O)N(c2ccc(C)cc2)C1c1ccc(Cl)cc1 (stereo not drawn)	/	-1.8%	0.2%	-13.4%	22.4µM*	-2.4%
Fc1ccc(NC(=S)Nc2cccc3cnccc23)cc1	/	7.94µM*	/	-9.4%	/	31.7%
COc1ccccc1CNc1n[nH]c(NCc2ccccc2OC)n1	?	-6.1%	11.9%	-18.1%[46.1 µM]	-3.5%	21.9%[38.3 µM]
N#Cc1nc(-c2ccccc2F)oc1NC1CCCCC1	-4.0	?	-3.1%	?	?	-1.2%[38.3 µM]
S=c1[nH]nc(-c2ccc3ccccc3n2)n1-c1ccc2c(c1)OCCO2	/	/	/	-29.8%	/	/
CCCOc1ccc(/C=C2\SC(=S)N(CC3CCCO3)C2=O)cc1 (stereo not drawn)	/	6.31µM*	3.3%	-18.4%	-6.7%	16.3%
O=C(NCc1ccccn1)c1cccc(NS(=O)(=O)c2ccccc2F)c1	/	1.26µM*	-3.5%	9.5%	-3.6%	5.5%
SMILES	IMPase inh	ALDH1A1 block	ALOX12 inhib	NPSR antag	HPGD inh	IMPase Li inh
CCC(C)N(C(=O)COC(=O)c1[nH]c(C)c(C(C)=O)c1C)C1CCS(=O)(=O)C1 (stereo not drawn)	5.5	16.9%	-4.3%	-5.8%[46.1 µM]	/	/
Cc1cc(C)cc(CSc2nnc(C)c(=O)[nH]2)c1	-6.8	-4.9%	4.9%	-1.9%[46.1 µM]	?	37.6%[38.3 µM]
Clc1ccc(/C=N/Nc2nnc(-c3ncc[nH]3)c3ccccc23)cc1	11.2	5.2%	-1.9%	-9.6%[46.1 µM]	-10.5%	4.5%[38.3 µM]
CN(C)c1ccc(C=Nc2ccc(N(C)C)cc2)cc1	42.6	2.24µM*	-14.6%	?	-27.2%	35.0%
CC1(C)OC(=O)N(CCc2ccccc2)C1(C)O (stereo not drawn)	-3.3	1.8%	-4.6%	-0.6%[46.1 µM]	-12.0%	39.8%[38.3 µM]
CC(=O)N(C)c1ccc(N=Nc2c(C)[nH]n(C(N)=S)c2=O)cc1	/	?	/	-27.7%	/	-9.3%
CC(=C/c1ccco1)/C=N/NC(=O)Cc1cccn1C	15.4	25.1µM*	-5.8%	-11.8%	-25.8%	-1.9%
O=C(CSc1ncnc2ccccc12)c1cccs1	/	11.2µM*	/	5.4%	/	13.6%
Cc1ccc(N=Cc2ccc(N(C)C)cc2)cc1	7.1	0.562µM*	-0.3%	-5.7%[46.1 µM]	-15.3%	-23.1%[38.3 µM]
CC(C)[C@H](NS(=O)(=O)c1ccc2c(c1)OCCO2)C(=O)OCC(=O)Nc1cccc(Cl)c1Cl	/	?	-3.2%	-2.9%	-7.4%	9.0%
COc1ccc(NC(=O)Cn2nc(Cc3cccnc3)c3ccccc3c2=O)cc1OC	0.1	11.5%	3.4%	-6.6%[46.1 µM]	-12.7%	20.7%[38.3 µM]
O=C(Oc1ccc(C(=S)N2CCCCC2)cc1)c1ccccc1	/	11.2µM*	/	-28.1%	/	8.1%
Cc1cc(C)nc(-n2nc(C)cc2NC(=O)C(C)C)n1	/	3.9%	/	15.5%	/	-5.7%
COc1ccc(OC)c(/C=C2\S/C(=N/NC(=O)c3ccc4ccccc4c3)NC2=O)c1	/	?	1.3%	-11.9%	3.98µM*	-5.3%
COc1ccc(N=C2SC(C(=O)N3CCN(c4ccc([N+](=O)[O-])cc4)CC3)CC(=O)N2C)cc1 (stereo not drawn)	/	10µM*	/	-11.4%	/	-1.4%
Cc1cc(C(F)(F)F)nn1CC(=O)N1CCCCC1C (stereo not drawn)	8.1	3.5%	-4.4%	-5.1%[7.67 µM]	2.7%	-4.8%[38.3 µM]
CCOc1cccc(C(=O)NC(=S)Nc2cccnc2)c1	/	?	-3.3%	-2.0%	-12.2%	5.2%
COc1ccc(-c2nnn(CC(=O)N(Cc3ccccc3Cl)C(C(=O)NCC3CCCO3)c3ccco3)n2)cc1OC (stereo not drawn)	4.8[1.84 µM]	7.6%	3.0%	-13.6%[46.1 µM]	-14.8%	44.9%[38.3 µM]
O=C(c1ccc(S(=O)(=O)N2CCCCC2)cc1)N1CCCc2ccccc21	-6.1	?	-2.1%	-17.1%[46.1 µM]	-2.2%	12.6%[38.3 µM]
Cc1cc([N+](=O)[O-])nn1CC(=O)Nc1sc2c(c1C(N)=O)CCCC2	/	?	/	3.3%	/	4.4%
O=C(CN(Cc1cccs1)C(=O)c1csnn1)NC1CCCC1	?	-0.7%	4.5%	-0.4%[46.1 µM]	-3.3%	-2.9%
COc1ccc(-c2ccc(SCC(=O)c3ccccc3)nn2)cc1OC	/	25.1µM*	/	1.4%	/	3.7%
